Bioassay records: PubChem BioAssay, The Scripps Research Institute Molecular Screening Center
Sampled rows, rich in hits. Any-hit rate of the full collection: about 0.9%.
PPARg SRC3 recr = PPARgamma agonists recruiting SRC-3 coactivator, primary screen, biochemical | Peroxisome proliferator-activated receptor gamma (Homo sapiens), P37231 | biochemical PPARgamma/SRC-3 coactivator recruitment assay | activation, % at 8 µM | actives 0.26% (n = 200,000) | AID 731, 2007; in the data active = activation above about 23%;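 note: 0% = DMSO and 100% = reference agonist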
SRC3 TRFRET art = TR-FRET detection interference compounds, artefact control for PPARgamma SRC-3 recruitment agonists, biochemical, TR-FRET ratio | TR-FRET artefact counter-screen, PPARgamma/SRC-3 format; stronger effect = higher value | TR-FRET ratio at 8 µM | actives 0.39% (n = 99,000) | AID 1048, 2008; in the data active = TR-FRET ratio above about 2000
SRC1 TRFRET art = TR-FRET detection interference compounds, primary screen, artefact control for PPARgamma SRC-1 recruitment agonists, biochemical, TR-FRET emission ratio. TR-FRET detection artefact counter-screen; stronger effect = higher value. TR-FRET ratio at 8 µM. actives 0.34% (n = 99,000); in the data active = TR-FRET ratio above about 2300
SRC2 TRFRET art = TR-FRET signal artefacts, primary screen, artefact control for PPARgamma SRC-2 agonist project, biochemical | TR-FRET artefact counter-screen; stronger effect = higher value | TR-FRET ratio at 8 µM | actives 0.4% (n = 200,000) | AID 1049, 2008; in the data active = TR-FRET ratio above about 2000
PPARg SRC1 recr = PPARgamma agonists recruiting SRC-1 coactivator, primary screen, biochemical | Peroxisome proliferator-activated receptor gamma (Homo sapiens), P37231 | PPARgamma-SRC-1 coactivator recruitment biochemical assay | activation, % at 8 µM | actives 0.41% (n = 200,000); in the data active = activation above about 19%;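 note: 0% = DMSO and 100% = reference agonist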
PPARg SRC2 recr = agonists of PPARg-SRC-2 recruitment, primary screen, biochemical, HTS | activation, % at 8 µM | actives 0.34% (n = 200,000) | Peroxisome proliferator-activated receptor gamma (Homo sapiens), P37231 | PPARgamma LBD-SRC-2 recruitment | AID 1032, 2008;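 note: 0% = vehicle and 100% = reference agonist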
PPARg SRC2 ag = agonists of PPARgamma SRC-2 coactivator recruitment, confirmation, biochemical, HTS | shares compounds with PPARg SRC3 recr | biochemical SRC-2 recruitment by PPARgamma | activation, % at 8 µM | actives 52% (n = 790);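 note: 0% = vehicle alone and 100% = reference agonist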
PPARg SRC1 ag = PPARgamma agonists recruiting SRC-1 coactivator, confirmation, biochemical. shares compounds with PPARg SRC3 recr. PPARgamma–SRC-1 coactivator recruitment biochemical assay. activation, % at 8 µM. actives 43% (n = 790). AID 1300, 2008; in the data active = activation above about 20%;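 note: 0% = vehicle wells and 100% = reference agonist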
PPARg SRC3 ag = PPARgamma-driven SRC-3 coactivator recruitment agonists, confirmation, biochemical. shares compounds with PPARg SRC3 recr. biochemical PPARgamma-SRC-3 coactivator recruitment, agonist mode. activation, % at 8 µM. actives 29% (n = 790). AID 1301, 2008; in the data active = activation above about 24%;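 note: 0% = vehicle wells and 100% = reference agonist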
* = called active by the depositor; · = not tested or not shown. Cut-off read from the data, not from the text of the source, unless noted: active = activation above about 22%; inactive = the rest.

SMILES	PPARg SRC3 recr	SRC3 TRFRET art	SRC1 TRFRET art	SRC2 TRFRET art	PPARg SRC1 recr	PPARg SRC2 recr	PPARg SRC2 ag	PPARg SRC1 ag	PPARg SRC3 ag
Cc1nnc(NC(=O)c2sc3ccccc3c2Cl)s1	16	·	·	1652	16	2	·	·	·
CCOc1cc(CNc2ccc(N(C)C)cc2)cc(Br)c1OCC(=O)NC(C)(C)C	128*	·	·	3290*	55*	123*	3	0	3
Fc1cccc(NC(=S)NNc2c3ccccc3nc3ccccc23)c1	21	2517*	3530*	2526*	45*	53*	3	4	1
O=C(O)c1ccccc1NS(=O)(=O)c1ccccc1C(F)(F)F	3	·	·	1535	2	1	·	·	·
COc1ccc(-c2nc(SCC(=O)NC3CCCC3)c(-c3ccc(OC)cc3)[nH]2)cc1	10	1994	1827	1685	7	24*	1	2	-1
O=C(Cc1cccs1)NCCSc1c(-c2ccc(Cl)cc2)[nH]c2ccccc12	54*	7221*	3752*	5424*	28*	20	26*	32*	41*
Brc1ccc(-c2nc3ccccc3s2)s1	93*	·	·	3008*	71*	63*	89*	66*	59*
CN(CCCNC(=O)CSc1cc(=O)n(C)c2cc(Cl)ccc12)Cc1ccccc1	33*	2993*	3308*	2902*	64*	20	39*	27*	27*
CC(C)c1nnc(NC(=O)CSc2nnc(NC(=O)c3c(F)cccc3F)s2)s1	7	1736	1989	1639	-2	7	·	·	·
CCN(CC)S(=O)(=O)c1ccc(C(=O)NCc2ccc3c(c2)cc(C)n3C)cc1	49*	·	·	4972*	26*	75*	158*	120*	102*
Cc1nn(C)cc1CN(C)S(=O)(=O)c1cccc([N+](=O)[O-])c1	4	1439	1854	1716	4	11	·	·	·
CCC(C)Sc1nc2c(c(=O)[nH]1)C(c1cccs1)C1=C(CCCC1=O)N2 (stereo not drawn)	1	1394	1753	1500	-3	1	·	·	·
Cc1ccc(NC(=O)CNc2ccc(N3CCOCC3)cc2)cc1S(=O)(=O)N(C)C	5	1591	1751	1545	3	-9	·	·	·
CSC1=NSC2=NC(=O)/C(=C\c3coc4ccccc4c3=O)C(=N)N12	28*	1493	1656	1437	25*	15	9	10	22
Cn1c(=O)cc(SCC(=O)NCC2COc3ccccc3O2)c2ccccc21 (stereo not drawn)	12	·	·	1878	4	15	·	·	·
CC(=O)N1CCN(c2ccc(Nc3ncnc4c3oc3ccccc34)cc2)CC1	13	·	·	1766	15	23*	2	3	2
COC(=O)c1ccc2nc(Nc3nc4ccc(F)cc4s3)sc2c1	4	1850	2480*	1817	23*	16	-4	-2	-3
S=c1[nH]nc(-c2cc(-c3ccco3)[nH]n2)n1-c1ccccc1	27*	·	·	1917	6	18	23*	16	14
